# Data reported in PubChem BioAssay (NCATS).
# Where “and” joins values, the source holds several entries; their conditions need not be identical. Equal entries are not always repeated. Unmarked numbers belong to inactive results. Inconclusive results are not listed. Where a call stands in place of a potency, no number is given. Calls of active or inactive are those of the source. Calls follow the shape of the dose curve; as a rule, active = well fitted curve in the direction sought with a large enough effect; inconclusive = small, poorly fitted or top-dose-only effect, or another doubt; inactive = no such curve, though single readings can be large; an effect the other way counts as inactive or inconclusive.
# Experiments:
# [1] = Primary qHTS for inhibitors of nuclear receptor binding SET domain protein 2 (NSD2) in an isogenic RCH-ACV NSD2 p.E1099K mutant (9B) (AID 1645876); also: nearly all actives have a fitted effect of over 70% in size; also: potency is read from the fitted curve at half-maximal effect
# [2] = Primary qHTS for inhibitors of nuclear receptor binding SET domain protein 2 (NSD2) in an RCH-ACV wild type WT cells (2C) (AID 1645877); also: nearly all actives have a fitted effect of over 70% in size; also: potency is read from the fitted curve at half-maximal effect
# [3] = molecular target: Glutathione peroxidase 1 (Homo sapiens) (UniProt P07203); experiment: Primary qHTS Assay for Inhibitors of Recombinant Selenoprotein Glutathione Peroxidase 1 (GPX1) (AID 1845191); also: nearly all actives have a fitted effect of over 65% in size
# Outline: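 10 nM GPX1 + cpd, 30 min RT; start w/ 1 mM GSH, 0.5 mM cumene hydroperoxide, 0.5 mM NADPH, 100 nM GR, 0.01% BSA; buffer 50 mM Tris-HCl pH 7.5, 2 mM EDTA, 150 mM NaCl; Fl 340/450, 0 & 15 min.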
# [4] = molecular target: Phospholipid hydroperoxide glutathione peroxidase GPX4 (Homo sapiens) (UniProt P36969); experiment: Primary qHTS Assay for Inhibitors of Recombinant Selenoprotein Glutathione Peroxidase 4 (GPX4) (AID 1845192); also: nearly all actives have a fitted effect of over 65% in size; also: potency is read from the fitted curve at half-maximal effect; as to activity change, negative = inhibition: series mostly up to about 50 µM
# Outline: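 NADPH consumption, followed by fluorescence at 340/450 nm between 0 and 15 min, reports GPX4 activity via coupled glutathione reductase (100 nM). Enzyme 200 nM was pre-exposed to compound 30 min; 0.5 mM cumene hydroperoxide and 1 mM GSH served as substrates.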
# [5] = molecular target: Luciferin 4-monooxygenase (Photinus pyralis) (UniProt P08659); experiment: Primary firefly luciferase (FLuc) qHTS assay for identification of artifact compounds. (AID 1845220); also: nearly all actives have a fitted effect of over 60% in size; also: potency is read from the fitted curve at half-maximal effect; as to activity change, negative = inhibition: series mostly up to about 54 µM
# Outline: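 Compounds sat 15 min at room temperature with 10 uM luciferin and 10 uM ATP (pH 7.6 Tris acetate). Firefly luciferase (10 nM final) was then added, and luminescence was read 5 min later. Data normalized to no-enzyme and DMSO controls were Hill-fitted.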
# [6] = Primary fluorescence-based thiol-reactive (MSTI) qHTS assay for identification of artifact compounds. (AID 1845221); also: nearly all actives have a fitted effect of over 65% in size; also: potency is read from the fitted curve at half-maximal effect;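 as to activity change, negative = thiol reactive: series mostly up to about 54 µM; thiol-reactive compounds lower the probe fluorescence signal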
# Outline: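 One-hour, room-temperature, dark incubation of compound with 4 uM MSTI in PBS (pH 7.4, 2% DMSO) precedes a fluorescence read at 525 nm excitation, 598 nm emission; Hill-equation fitting yields concentration-response values.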
# [7] = tested on: Nanoluciferase (engineered Oplophorus gracilirostris luciferase); experiment: Primary Nanoluciferase (NLuc) qHTS assay for identification of artifact compounds. (AID 1845222); also: series mostly up to about 54 µM
# Outline: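 Luminescence from secreted NLuc (filtered, 1:55-diluted S16 cell medium) read 5 min after Nano-Glo substrate; compounds preincubated 15 min, RT. Hill fits of inhibition normalized to DMSO and no-enzyme.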
# Sequence of Glutathione peroxidase 1 (Homo sapiens) (P07203 whole entry, looked up): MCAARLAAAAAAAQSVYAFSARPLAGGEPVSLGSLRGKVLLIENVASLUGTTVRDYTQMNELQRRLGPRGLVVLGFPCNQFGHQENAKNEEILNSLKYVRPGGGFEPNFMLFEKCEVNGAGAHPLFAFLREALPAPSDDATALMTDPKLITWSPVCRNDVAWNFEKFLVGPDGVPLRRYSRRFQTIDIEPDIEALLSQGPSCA
# Sequence of Phospholipid hydroperoxide glutathione peroxidase GPX4 (Homo sapiens) (P36969 whole entry, looked up): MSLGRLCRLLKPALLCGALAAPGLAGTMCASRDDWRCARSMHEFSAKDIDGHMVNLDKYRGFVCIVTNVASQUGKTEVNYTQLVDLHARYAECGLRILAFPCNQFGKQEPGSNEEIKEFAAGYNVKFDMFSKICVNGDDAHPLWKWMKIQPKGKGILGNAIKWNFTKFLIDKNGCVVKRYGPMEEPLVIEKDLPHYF
SMILES,Potency [1],Potency [2],Potency [3],Potency [4],"activity change, negative = inhibition [5]","activity change, negative = thiol reactive [6]","activity, negative = inhibition [7]",Potency [5],Potency [6],Potency [7]
CC(=O)c1c(C)c2cnc(Nc3ccc(N4CCNCC4)cn3)nc2n(C2CCCC2)c1=O,1.48 µM (active),1.32 µM (active),inactive,inactive,1.06% [at 6.45 µM],7.61% [at 6.41 µM],0% [at 6.45 µM],,,
NC(=O)Nc1cc(-c2cccc(F)c2)sc1C(=O)N[C@H]1CCCNC1,81.7 nM (active) and 74.2 nM (active),81.7 nM (active) and 74.2 nM (active),inactive,inactive,,,,inactive,inactive,inactive
C[C@@H](Oc1cc(-n2cnc3ccc(CN4CCN(C)CC4)cc32)sc1C(N)=O)c1ccccc1C(F)(F)F,0.0295 µM (active),0.0417 µM (active),inactive,inactive,,,,,,
OCc1ccc(-c2ccc(-c3ccc(CO)s3)o2)s1,50.2 nM (active) and 934 nM (active),31.7 nM (active) and 1.32 µM (active),inactive,inactive,,,,1.31 µM (active),2.6 µM (active),
O=C(NCCS(=O)(=O)c1ccc(C(F)(F)F)cn1)c1ccc(Cl)cc1,inactive,inactive,inactive,inactive,,,,,,
COC(=O)Nc1nc2ccc(C(=O)c3ccc(F)cc3)cc2[nH]1,1.29 µM (active) and 468 nM (active),1.03 µM (active) and 372 nM (active),inactive,inactive,,,,inactive,inactive,inactive
CCN(CC)CCCCNc1ncc2cc(-c3cc(OC)cc(OC)c3)c(NC(=O)NC(C)(C)C)nc2n1,16.4 µM (active) and 14.8 µM (active),14.6 µM (active) and 14.8 µM (active),inactive,inactive,,,,,,
COc1ccc(OC)c(-c2nnc3ccc(-c4ccc(OC)c(O[C@@H]5CCOC5)c4)nn23)c1,3.72 µM (active),2.95 µM (active),inactive,inactive,,,,inactive,inactive,inactive
CCN1CCN(Cc2ccc(-c3cc4c(N[C@H](C)c5ccccc5)ncnc4[nH]3)cc2)CC1,9.34 µM (active),7.42 µM (active),inactive,22.7 µM (active),,,,,,
O=C(NCCCNc1nc(Nc2cccc(NC(=O)N3CCCC3)c2)ncc1I)c1cccs1,5.8 µM (active) and 1.48 µM (active),5.8 µM (active),inactive,inactive,,,,,,
O=C(NC1CCNCC1)c1[nH]ncc1NC(=O)c1c(Cl)cccc1Cl,0.662 µM (active),0.59 µM (active),inactive,inactive,,,,,,
COC(=O)c1ccc2c(C(=Nc3ccc(N(C)C(=O)CN4CCN(C)CC4)cc3)c3ccccc3)c(O)[nH]c2c1,1.83 µM (active) and 2.63 µM (active),2.3 µM (active) and 3.32 µM (active),inactive,inactive,,,,inactive,inactive,inactive
CNC(=O)c1ccc(N2C(=S)N(c3cnc(C#N)c(C(F)(F)F)c3)C(=O)C23CCC3)cc1F,inactive,inactive,inactive,inactive,,,,inactive,inactive,inactive
C[C@]12CC[C@H](O)CC1=CCC1C2CC[C@]2(C)C(n3cnc4ccccc43)=CCC12 (stereo not given in full),inactive,inactive,inactive,inactive,,,,inactive,inactive,inactive
CC1(C)CCC(c2ccc(Cl)cc2)=C(CN2CCN(c3ccc(C(=O)NS(=O)(=O)c4ccc(N[C@H](CCN5CCOCC5)CSc5ccccc5)c(S(=O)(=O)C(F)(F)F)c4)cc3)CC2)C1,1.03 µM (active) and 1.18 µM (active),365 nM (active) and 742 nM (active),inactive,10.1 µM (active),,,,inactive,inactive,inactive
COc1cc(C)c(Sc2cnc(NC(=O)c3ccc(CNC(C)C(C)C)cc3)s2)cc1C(=O)N1CCN(C(C)=O)CC1 (stereo not given),8.33 µM (active) and 7.28 µM (active),8.33 µM (active) and 5.78 µM (active),inactive,inactive,,,,inactive,inactive,
COc1cc2c(Nc3ccc(NC(=O)c4ccccc4)cc3)ncnc2cc1OCCCN1CCOCC1,5.15 µM (active) and 4.68 µM (active),5.15 µM (active) and 934 nM (active),inactive,inactive,,,,inactive,inactive,
CC(=O)OCCN1C(=O)c2c(C)nc3ccc(S(=O)(=O)N4CCOCC4)cc3c2C1=O,inactive,inactive,inactive,inactive,,,,,,
Cc1cc(Nc2ncnc3ccc(-c4ccc(CNCCS(C)(=O)=O)o4)cc23)ccc1Oc1ccn2ncnc2c1,16.3 µM (active) and 16.6 µM (active),10.3 µM (active) and 14.8 µM (active),inactive,inactive,,,,inactive,inactive,
C1Cc2[nH]nc(-c3nn[nH]n3)c2C1,inactive,inactive,inactive,inactive,,,,inactive,inactive,inactive
